This is a sample that favours compounds with a hit; in the whole collection about 1.2% have one here.
TSG101-PTAP inh: qHTS Assay for Iinhibitors of HIV-1 Budding by Blocking the Interaction of PTAP/TSG101. Fluorescence polarization, FITC-PTAP peptide / Tsg101 binding. 340,000 tested, under 10 active. Potency, µM (top dose mostly 115 µM), hits mostly inhibitors. AID 493005, 2010; active = well fitted inhibition curve with a large enough effect in the main read-out, with a control signal flat, not every such curve was filed as active
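Compounds were pin-transferred onto Tsg101 binding domain (10 uM final) in HEPES pH 7.5 buffer, then FITC-PTAP peptide was added at 50 nM final. After 20 min at RT, polarization reported peptide displacement across a qHTS concentration series.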
KCNH2 WT inh: qHTS for Inhibitors of KCHN2 3.1: Wildtype qHTS | Voltage-gated inwardly rectifying potassium channel KCNH2 (Homo sapiens), Q12809 | U2OS, BacMam KCNH2, thallium flux FluxOr; hits give low values | activity change, % at 1.84 µM | hit rate 0.37% among 340,000 | AID 720551, 2013;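 active = maximum activity change below -70%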
Target sequence (Q12809 whole entry, looked up): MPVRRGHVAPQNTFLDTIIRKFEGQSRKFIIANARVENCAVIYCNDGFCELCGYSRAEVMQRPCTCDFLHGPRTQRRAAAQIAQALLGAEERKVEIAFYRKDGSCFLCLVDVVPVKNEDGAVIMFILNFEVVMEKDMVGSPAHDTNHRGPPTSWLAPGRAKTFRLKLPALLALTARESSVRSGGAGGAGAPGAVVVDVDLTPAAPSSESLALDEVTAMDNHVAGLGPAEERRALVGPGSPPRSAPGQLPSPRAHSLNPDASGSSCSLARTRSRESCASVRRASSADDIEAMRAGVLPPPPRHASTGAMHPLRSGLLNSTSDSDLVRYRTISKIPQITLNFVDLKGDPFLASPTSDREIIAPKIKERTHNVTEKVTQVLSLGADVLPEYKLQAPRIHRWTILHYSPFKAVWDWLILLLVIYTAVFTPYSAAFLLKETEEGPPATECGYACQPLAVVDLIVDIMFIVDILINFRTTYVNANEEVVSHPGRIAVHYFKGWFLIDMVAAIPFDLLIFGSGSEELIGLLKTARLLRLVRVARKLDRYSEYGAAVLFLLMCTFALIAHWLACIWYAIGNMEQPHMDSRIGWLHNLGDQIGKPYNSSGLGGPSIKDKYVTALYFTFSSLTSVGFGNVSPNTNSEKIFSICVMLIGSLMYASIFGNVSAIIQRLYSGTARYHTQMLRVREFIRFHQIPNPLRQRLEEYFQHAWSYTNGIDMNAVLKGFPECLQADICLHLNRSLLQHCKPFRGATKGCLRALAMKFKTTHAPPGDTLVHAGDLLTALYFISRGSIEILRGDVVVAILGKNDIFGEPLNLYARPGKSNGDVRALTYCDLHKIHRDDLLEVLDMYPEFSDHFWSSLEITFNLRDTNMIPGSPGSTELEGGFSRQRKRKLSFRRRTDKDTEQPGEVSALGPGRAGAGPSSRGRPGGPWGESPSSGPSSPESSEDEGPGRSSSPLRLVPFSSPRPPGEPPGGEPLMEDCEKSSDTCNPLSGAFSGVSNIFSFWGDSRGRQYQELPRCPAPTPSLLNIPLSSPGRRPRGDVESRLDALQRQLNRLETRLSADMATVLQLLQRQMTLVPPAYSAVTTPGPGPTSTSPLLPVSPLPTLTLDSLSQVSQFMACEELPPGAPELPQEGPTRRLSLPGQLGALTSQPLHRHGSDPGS
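U2OS cells transduced with wild-type KCNH2 virus are loaded with FluxOr dye for 45 min, and thallium flux is measured in kinetic reads before and after stimulation buffer. Rate constants are normalized to DMSO controls.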
KCNH2 3.1 inh: qHTS for Inhibitors of KCHN2 3.1: Mutant qHTS; Potassium voltage-gated channel subfamily H member 2, brain isoform KCNH2 3.1 (human); U2OS KCNH2 3.1, thallium flux FluxOr; hits give low values; activity change, % (tested at about 1.8 µM); hit rate 0.95% among 340,000;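 active = maximum activity change below -70%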;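 note: thallium influx rate constant from kinetic fluorescence after stimulation buffer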
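Thallium flux via FluxOr fluorescence (Red40 quencher, 45 min loading) in U2OS cells virally expressing the KCNH2 3.1 isoform (1.77 x 10^8 /mL virus, overnight at 37 C). Rate constants from 2-min kinetic reads post-stimulation, normalised to positive and negative controls.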
Tb PFK block: qHTS Assay to Find Inhibitors of T. brucei phosphofructokinase; ATP-dependent 6-phosphofructokinase (Trypanosoma brucei brucei), O15648; T. brucei PFK, ADP-Glo luminescence; Potency, µM (doses to about 57.5 µM), usual class: inhibitors; hit rate 0.17% among 330,000; active = well fitted inhibition curve with a large enough effect; note: nearly all actives have a fitted effect of over 60% in size
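PFK 1.25 nM, F6P 0.5 mM, ATP 0.1 mM, 0.1 M TEA pH 8.0, 5 mM MgCl2, 0.01% Tween20, 0.1% BSA; 45 min RT. ADP-Glo readout. qHTS titration up to 57 uM; curves fitted, compounds curve-classed.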
Of the large screens only hits and unclear results are named; the others gave an inactive call.

C[C@H](CO)N1C[C@H](C)[C@H](CN(C)C(=O)Cc2ccccc2)OCc2cnnn2CCCC1=O	KCNH2 WT inh -264.5 (no result: TSG101-PTAP inh, Tb PFK block)
CC(C)CCN1CCN(CC(c2ccccc2)c2ccccc2)CC1CCO (stereo not drawn)	KCNH2 3.1 inh -74
O=C(CN1CCN(C(=O)CNC(=O)c2ccc3c(c2)OCO3)CC1)Nc1ccccc1Cl	none
CCOc1ccc(CN2CCN(Cc3cccn3-c3cccnc3)CC2CCO)cc1 (stereo not drawn)	none
CCCCc1ncc(CN2CCC(n3nccc3NC(=O)c3ccccc3OC)CC2)[nH]1	KCNH2 3.1 inh -79
COc1ccccc1CC(O)CC1c2c(cc3c(c2OC)OCO3)CCN1C (stereo not drawn)	none (no result: Tb PFK block)
CCOC(=O)C=Nc1c(N)n(C)c(=O)n(C)c1=O	KCNH2 3.1 inh -92.0
C[C@H](CO)N1C[C@H](C)[C@@H](CN(C)S(=O)(=O)c2ccccc2)Oc2ccc(NC(=O)Cn3cnnn3)cc2C1=O	KCNH2 3.1 inh -92
Cc1cc(C)cc(NC(=O)CN2CCN(CCN=CC3=C(O)CC(C)(C)CC3=O)CC2)c1	KCNH2 3.1 inh -93.3
c1ccc(-c2nc3nonc3c3nc4ccccc4n23)cc1	KCNH2 3.1 inh -79.8
COc1ccc(-n2ncc3c2CC(C)(C)CC3NC(=O)Cc2nonc2C)cc1 (stereo not drawn)	none
CN(C)c1nc(Cl)nc(N(C#N)CCOc2ccccc2)n1	KCNH2 3.1 inh -83.2
CN1CCC(Oc2ccccc2Sc2ccccc2)CC1	KCNH2 WT inh -71
O=C(CN1C(=O)COc2ccc(S(=O)(=O)N3CCCC3)cc21)Nc1cccc(F)c1	KCNH2 3.1 inh -115.6
C=CCn1c(SCC(=O)O)nnc1-c1cccs1	none
O=C(CSc1ncccc1C(=O)O)NC1CCCCCCC1	KCNH2 3.1 inh -79.3
O=C(Nc1cccnc1)c1ccc(COc2ccccc2Cl)o1	none
CCN(c1ccc(OC)cc1)c1ncnc2nc[nH]c12	none
CC(C)n1cc(CN2CCCC(C(=O)Nc3cccc(-c4cc5ccccc5[nH]4)c3)C2)cn1 (stereo not drawn)	KCNH2 3.1 inh -94.6
O=C(NCCS(=O)(=O)N1CCN(c2cccc(Cl)c2)CC1)C1CCCC1	Tb PFK block inconclusive
Cc1ccc(CNC(=O)c2nnn(-c3cccc(C)c3)c2N)cc1	KCNH2 3.1 inh -107.6
O=C(CCCOc1ccccc1)Nc1ccc(Cl)cn1	KCNH2 3.1 inh -105
COc1ccc(-n2ccnc(SCC(=O)NCc3ccc(C)cc3)c2=O)cc1Cl	none
CC(OC(=O)CCCN=C1NS(=O)(=O)c2ccccc21)C(=O)NC1CCCCC1C (stereo not drawn)	none
C[C@@H]1CN([C@H](C)CO)C(=O)CCCn2cc(nn2)CO[C@H]1CN(C)C(=O)Nc1ccc(F)cc1	none (no result: TSG101-PTAP inh, Tb PFK block)
CC(C)CC(=O)NNC(=O)c1ccc(Cl)cc1	KCNH2 WT inh -74
Cc1cccc(/C(N)=N/OC(=O)c2ccc3c(c2)OCO3)c1	KCNH2 WT inh -105
Cc1c(C(=O)N2CCN(CC(=O)Nc3ccccc3Cl)CC2)oc2ccc(Br)cc12	KCNH2 3.1 inh -73
O=C1/C(=C\c2ccco2)SC(=S)N1C1CCCCC1	none (no result: TSG101-PTAP inh, KCNH2 WT inh, KCNH2 3.1 inh)
N=c1n(CC(=O)c2ccc(Br)cc2)c2ccccc2n1Cc1ccccc1	KCNH2 3.1 inh -84
CC(C)(C)OC(=O)N[C@H]1C=C[C@@H](OC(=O)CC(=O)OCC(F)(F)F)C1	none
O=C(c1ccc(-c2ccccc2)cc1)C1CCCN(Cc2ccncc2)C1 (stereo not drawn)	none
CCOc1ccccc1NS(=O)(=O)c1c(C)noc1C	Tb PFK block inconclusive
COc1cc(C(=O)COC(=O)C2CCN(c3ccc(C(F)(F)F)cn3)CC2)ccc1OC(F)F	KCNH2 3.1 inh -78.7
CCCN(c1ccc(OCC)cc1)c1ncnc2nc[nH]c12	KCNH2 3.1 inh -90.3

Screening data deposited in PubChem BioAssay by National Center for Advancing Translational Sciences (NCATS).
